Assay [1] in a line: qHTS of pediatric cancer cell lines to identify multiple opportunities for drug repurposing: Primary screen for RD cells (AID 1347104). Also: nearly all actives have a fitted effect of over 55% in size. Also: potency is read from the fitted curve at half-maximal effect. The gist of the method:
(§1)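 500-1,000 cells/well; 5 h pre-incubation 37 °C/5% CO2; compound pinned; 48 h; CellTiter-Glo, 15 min RT; luminescence. MIPE 11-pt from 0.78 nM, NPC 8-pt from 0.59 nM final. Bortezomib 2.3 µM final as positive control.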
In general terms: Quantitative high-throughput screening tests each substance at several concentrations.

The nature of assay [2]: qHTS of pediatric cancer cell lines to identify multiple opportunities for drug repurposing: Primary screen for MG 63 (6-TG R) cells (AID 1347105). Also: nearly all actives have a fitted effect of over 50% in size. Also: potency is read from the fitted curve at half-maximal effect. In outline:
as §1

The nature of assay [3]: qHTS of pediatric cancer cell lines to identify multiple opportunities for drug repurposing: Primary screen for control Hh wild type fibroblast cells (AID 1347106).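 Also: series mostly up to about 46 µM; a drop in luminescence marks cytotoxicity and a rise apparent proliferation; nearly all actives have a fitted effect of over 55% in size.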 The gist of the method:
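Viability after 48 h compound treatment at 37C, 500-1,000 cells/well, read as ATP luminescence with CellTiter-Glo. Primary screens used 11-point (MIPE, 0.78 nM-46 µM) or 8-point (NPC, 0.59 nM-46 µM) final concentrations; follow-up screens used 11-point dilutions.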

Assay [4] in a line: qHTS of pediatric cancer cell lines to identify multiple opportunities for drug repurposing: Primary screen for Rh30 cells (AID 1347107). Also: series mostly up to about 46 µM; nearly all actives have a fitted effect of over 75% in size. The gist of the method:
(§2)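 Cells (500-1,000/well) rested 5 h, then received compounds for 48 h; metabolically active cells were measured by CellTiter-Glo luminescence. Final concentrations spanned up to 46 µM (MIPE, 11-point) or 0.59 nM-46 µM (NPC, 8-point) in primary screens, 11-point in follow-ups.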

Assay [5] is described as follows: qHTS of pediatric cancer cell lines to identify multiple opportunities for drug repurposing: Primary screen for Rh41 cells (AID 1347108). Also: nearly all actives have a fitted effect of over 70% in size. Also: potency is read from the fitted curve at half-maximal effect. The gist of the method:
as §1

Assay [6] is described as follows: qHTS of pediatric cancer cell lines to identify multiple opportunities for drug repurposing: Primary screen for OHS-50 cells (AID 1347103). Also: nearly all actives have a fitted effect of over 40% in size. Also: potency is read from the fitted curve at half-maximal effect. The gist of the method: as §2
A short description of assay [7]: qHTS of pediatric cancer cell lines to identify multiple opportunities for drug repurposing: Confirmatory screen for NB1643 cells (AID 1347109). Also: nearly all actives have a fitted effect of over 45% in size. In outline:
as §2

The nature of assay [8]: qHTS of pediatric cancer cell lines to identify multiple opportunities for drug repurposing: Confirmatory screen for A673 cells (AID 1347110).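 Also: cells exposed to compound for 48 h before the viability read; nearly all actives have a fitted effect of over 65% in size.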 Also: potency is read from the fitted curve at half-maximal effect. The gist of the method: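 A673 cells at 500-1,000 cells/well were dosed 5 h after plating, in dilution series up to 46 uM final; primary runs used 8 or 11 points and confirmatory runs used 11 points. Viability was read by CellTiter-Glo luminescence after 48 h, against DMSO and 2.3 uM bortezomib controls.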

A short description of assay [9]: qHTS of pediatric cancer cell lines to identify multiple opportunities for drug repurposing: Confirmatory screen for BT-12 cells (AID 1347112). Also: nearly all actives have a fitted effect of over 55% in size. In outline:
as §2

Assay [10] is described as follows: qHTS of pediatric cancer cell lines to identify multiple opportunities for drug repurposing: Confirmatory screen for LAN-5 cells (AID 1347113). Also: nearly all actives have a fitted effect of over 65% in size. The note with it: outcome: dose series up to 45.9 µM. In outline: as §2
Assay [11] can be described thus: qHTS of pediatric cancer cell lines to identify multiple opportunities for drug repurposing: Confirmatory screen for NB-EBc1 cells (AID 1347115).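 Also: cells exposed to compound for 48 h before the viability read; nearly all actives have a fitted effect of over 45% in size.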 The gist of the method:
as §2

Assay [12] can be described thus: qHTS of pediatric cancer cell lines to identify multiple opportunities for drug repurposing: Confirmatory screen for SJ-GBM2 cells (AID 1347116). Also: nearly all actives have a fitted effect of over 60% in size. The note with it: outcome: dose series up to 45.9 µM. In outline: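 Viability measured as metabolically active cells via CellTiter-Glo luminescence following 48 hours of compound exposure, 11-point dilutions in confirmatory testing. 500-1,000 cells/well plated 5 hours before dosing; controls were DMSO and 2.3 µM bortezomib.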

Assay [13] can be described thus: qHTS of pediatric cancer cell lines to identify multiple opportunities for drug repurposing: Confirmatory screen for BT-37 cells (AID 1347117). Also: nearly all actives have a fitted effect of over 55% in size. In outline:
as §2

A short description of assay [14]: qHTS of pediatric cancer cell lines to identify multiple opportunities for drug repurposing: Confirmatory screen for control Hh wild type fibroblast cells (AID 1347121). Also: nearly all actives have a fitted effect of over 70% in size. In outline:
as §2

Assay [15] can be described thus: qHTS of pediatric cancer cell lines to identify multiple opportunities for drug repurposing: Confirmatory screen for Rh41 cells (AID 1347123).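 Also: potency is read from the fitted curve at half-maximal effect; 48 h compound exposure; nearly all actives have a fitted effect of over 60% in size.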 The gist of the method: as §2
Assay [16] can be described thus: qHTS of pediatric cancer cell lines to identify multiple opportunities for drug repurposing: Confirmatory screen for MG 63 (6-TG R) cells (AID 1347119). Also: nearly all actives have a fitted effect of over 55% in size. The gist of the method:
as §2

Results filed as inconclusive are left out. Activity calls are given as the source filed them. Calls follow the shape of the dose curve; as a rule, active = well fitted curve in the direction sought with a large enough effect; inconclusive = small, poorly fitted or top-dose-only effect, or another doubt; inactive = no such curve, though single readings can be large; an effect the other way counts as inactive or inconclusive.

For `O=C(CCCN1CCC2(CC1)C(=O)NCN2c1ccccc1)c1ccc(F)cc1`, the Potency entry in assay [1], in [2] and in assay [5] was “inactive” each time. The compound was classed as inactive in [3] and in [4].

As to `C[C@]12CC[C@H]3[C@@H](CCC4=CC(=O)CC[C@@H]43)[C@@H]1CC[C@@H]2OC(=O)CCc1ccco1`, the Potency result in assay [1], in assay [2] and in assay [5] was “inactive” each time. Further, the result in assay [3] and in [4] was inactive.

For the compound `C[C@]12CC[C@H]3[C@@H](CCC4=CC(=O)CC[C@@H]43)[C@@H]1CC[C@@H]2OC(=O)CCC1CCCCC1`, the Potency entry in [1], in assay [2] and in assay [5] was “inactive” in each case. The call in assay [3] and in assay [4] was inactive.

As for `CCC(C)(C)c1ccc(O)cc1`, the Potency entry in assay [1], in assay [2] and in assay [5] was “inactive” in each case. The call in [3] and in assay [4] was inactive.

Consider `C[C@]12CC[C@@H]3c4ccc(OC(=O)N(CCCl)CCCl)cc4CC[C@H]3[C@@H]1CC[C@@H]2O`, for which the Potency entry in [1], in assay [2] and in assay [5] was “inactive” each time. Also, the result in assay [3] and in assay [4] was inactive.

For `CC(C(=O)c1ccccc1)N(C)C` (stereo not given), the Potency result in assay [6], in assay [1], in assay [2] and in [5] was “inactive” throughout. Also, the outcome in assay [3] and in assay [4] was inactive.

`C[C@]12CCC(=O)C=C1CC[C@@H]1[C@@H]2CC[C@@]2(C)[C@H]1CC[C@]2(C)O`: the Potency entry in assay [1], in assay [7], in assay [8], in [9], in [11] and in assay [13] was “inactive” throughout. In addition, the result in assay [3], in assay [4], in assay [10], in assay [12] and in assay [14] was inactive. Moreover, the Potency in [15] was 18.5 µM (active).

As to `O=C(Nc1ccc(Br)cc1)c1cc(Br)cc(Br)c1O`, the Potency in assay [6] was 21.9 µM (active); in [2] it was 33.5 µM (active). In assay [3], the call was inactive.

With `C[C@]12CC[C@H]3[C@@H](CC[C@@]45O[C@H]4C(O)=C(C#N)C[C@]35C)[C@H]1CC[C@H]2O`, in assay [6], the Potency result is “inactive”. Further, the Potency in [1] is 29.6 µM (active); in assay [5] it was 20.9 µM (active). Also, in [3], the result was inactive.

Take `C[C@]12CCC(=O)C=C1CC[C@@H]1[C@H]3CC[C@](C)(O)[C@@]3(C)CC[C@@H]12`: the Potency was 25.5 µM (active) in assay [6] and 38.9 µM (active) in [5]. Also, in assay [3], the compound was classed as inactive.

`CCCN(CCC)C(=O)Cc1c(-c2ccc(Cl)cc2)nc2ccc(Cl)cn12`: the Potency result in [1], in [2], in assay [7], in assay [9], in assay [11] and in [13] was “inactive” each time. Besides, the compound was classed as inactive in assay [3], in assay [4], in assay [10], in [12], in assay [16] and in [14]. Besides, the results for the Potency in [8] and in assay [15] were 10.4 µM (active) and 18.5 µM (active), respectively.

With `O=C1OC(CCN2CCCCC2)OC1(c1ccccc1)c1ccccc1` (stereo not given), the Potency entry in [6], in assay [1] and in assay [5] was “inactive” each time. The result in [3] and in assay [4] was inactive.

For `CCCCCCC(=O)CCCCCC/C=C/C[C@@H](O)[C@H](O)[C@@](N)(CO)C(=O)O`, the Potency entry in assay [1] and in assay [5] was “inactive” throughout. For the same compound, the result in [3] and in assay [4] was inactive.

`C[C@]12Cc3cn[nH]c3C[C@@H]1CC[C@@H]1[C@@H]2CC[C@@]2(C)[C@H]1CC[C@]2(C)O`: the Potency entry in assay [1] and in assay [2] was “inactive” each time. The call in [3] and in assay [4] was inactive.

With `CN1CC[C@]23c4c5ccc(O)c4O[C@H]2[C@@H](O)C=C[C@H]3[C@H]1C5`, the Potency entry in [6] and in assay [2] was “inactive” in each case. Also, the result in assay [3] and in assay [4] was inactive.

For `CC(=O)NC1CCSC1=O` (stereo not given), the Potency result in assay [6], in assay [1], in [2] and in [5] was “inactive” each time. The compound was called inactive in assay [3] and in [4].

(Values after PubChem BioAssay (NCATS).)
